Measured values reported in PubChem BioAssay (NCATS).
Records with an inconclusive call do not appear. Where a call stands in place of a potency, no number is given. The source made the active and inactive calls. Calls follow the shape of the dose curve; as a rule, active = well fitted inhibition curve with a large enough effect; inconclusive = small, poorly fitted or top-dose-only effect; inactive = no such curve, though single readings can be large or run the other way.

target: Retinaldehyde dehydrogenase 3 (Homo sapiens) (UniProt P47895); test: qHTS for Inhibitors of the Aldehyde Dehydrogenase Family (ALDH1A3) Primary screen (AID 2061315); details: ALDH inhibition qHTS; series mostly up to 56 µM

Row | SMILES | Potency
1 | c1csc(CNc2ncnc3ccc(-c4ccoc4)cc23)c1 | inactive
2 | CC(C)(C)c1ccc(-n2cnc3cc(C(=O)N4CCCCC4)ccc32)cc1 | inactive
3 | Cc1ccc(NS(=O)(=O)c2ccc3c(c2)CCC(=O)N3)cc1Cl | inactive
4 | COC(=O)Nc1sc2c(c1C(N)=O)CCCC2 | inactive
5 | Cc1ccc(C)c(SC2CS(=O)(=O)c3ccccc32)c1 (stereo not drawn) | inactive
6 | C(#Cc1cccs1)c1cccnc1 | inactive
7 | COc1cccc(C2c3c(ncn(-c4ccc5c(c4)OCO5)c3=N)Oc3ccc4ccccc4c32)c1 (stereo not drawn) | inactive
8 | CC(=O)c1ccccc1-c1ncc(C)c(NCc2ccc(-c3cccnc3)cc2)n1 | inactive
9 | O=[N+]([O-])c1ccccc1S(=O)(=O)N1CCN(S(=O)(=O)c2ccc3c(c2)OCCO3)CC1 | inactive
10 | O=C(OCC#CCSc1nnc(-c2cccc3ccccc23)o1)c1ccc2ccccc2c1 | inactive
11 | CN1CCN(c2cccc(Nc3nn4c(=O)c5ccccc5nc4s3)c2)CC1 | inactive
12 | COc1cccc(Cn2ncc3c4sc(Br)cc4n(C)c3c2=O)c1 | inactive
13 | Cc1ccc(S(=O)(=O)Nc2cc3c(cc2C(=O)Nc2nc(-c4ccccc4)cs2)OCO3)cc1 | inactive
14 | Cc1cc2c(s1)c1cnn(Cc3ccc(S(C)(=O)=O)cc3)c(=O)c1n2C | inactive
15 | Cc1csc(CNc2ncnc3ccc(-c4ccc5c(c4)OCCO5)cc23)c1 | inactive
16 | Cc1ccc(-c2ccc(=O)n(CCNC(C)c3ccco3)n2)cc1 (stereo not drawn) | inactive
17 | Cc1ccc(NS(=O)(=O)c2cccc(Cl)c2)cc1C | inactive
18 | FC(F)(F)c1cccc(N2CCN(C(=S)Nc3cc(C(F)(F)F)ccn3)CC2)c1 | inactive
19 | CC(C)c1ccccc1-c1ncc(F)c(NCC2CCN(c3cccnc3)CC2)n1 | inactive
20 | O=C(CNC(=O)c1ccccc1)OC(C(=O)Nc1ccc2c(c1)OCO2)c1ccccc1 (stereo not drawn) | inactive
21 | CC(=O)C1=C(O)C2c3c[nH]c4cccc(c34)CC2C(C)(C)N(C)C1=O (stereo not drawn) | inactive
22 | Cc1ccc(S(=O)(=O)NCCC(=O)Nc2nc(-c3ccccc3)cs2)cc1 | inactive
23 | NCc1ccc(Nc2ncc(F)c(Nc3ccccc3)n2)cc1 | inactive
